Laboratory results taken from PubChem BioAssay AID686922 (National Center for Advancing Translational Sciences (NCATS), 2013).
Values joined by “and” are separate entries in the source; they are usually repeats but may differ in a detail not shown here. Equal values may be shown once. Inconclusive results are not listed. Unmarked numbers belong to inactive results. Active and inactive are the calls of the source. Calls come from the whole dose curve; as a rule, active = well fitted inhibition curve with a large enough effect; inconclusive = small, poorly fitted or top-dose-only effect; inactive = no such curve, though single readings can be large or run the other way.

Assay: qHTS screen for inhibitors of ELG1-dependent DNA repair in human embryonic kidney (HEK293T) cells expressing luciferase-tagged ELG1: MMS Viability Assay for probe SAR
Conditions: HEK293T ELG1-luc + MMS viability, CellTiter-Glo, 16 h; series mostly up to 46.1 µM; activity change, negative = lower viability: at the top concentration
Description: Cancer cells divide rapidly compared to normal cells in the body. During cell division, cancer cells need to duplicate their genome by DNA replication. The failure of genome duplication leads to cancer cells' death. Therefore, inhibitors of DNA replication could specifically kill cancer cells. Based on this concept, many chemotherapeutic agents were developed and have been used to treat cancer patients. However, there are a limited number of agents available in the clinical setting, and some of those that do exist have low efficacy and severe side effects. Therefore, if we can find the compounds that effectively block DNA replication either by directly damaging DNA or by inhibiting other cellular mechanisms, the options for cancer treatment will be broadened. With this in mind, we developed a quantitative high-throughput ELG1-luciferase reporter gene assay. Small molecules that specifically block ELG1 function in response to DNA damage can be identified by monitoring the suppression of luciferase activity. Since ELG1 defines a pathway for repairing DNA damage, agents blocking ELG1 function can be used to sensitize cancer cells to chemotherapeutic agents whose mechanism of action involves the induction of DNA damage. Cytotoxicity of the active compounds in the ELG1 qHTS assay with MMS stimulation (AID 493125) was assessed using the CellTiter-Glo Luminescent Cell Viability Assay kit (Promega, USA). CellTiter-Glo measures the intracellular ATP present in metabolically active cells using Ultra-Glo as the luciferase to detect ATP levels. In brief, the luciferase in the buffer catalyzes the oxidation of luciferin to oxyluciferin and light which is dependent on ATP. […] DMSO and wells with media alone were used as positive and negative controls, respectively. Inactivity to this assay is the desirable outcome. NIH Molecular Libraries Probe Production Network [MLPCN] NIH Chemical Genomics Center [NCGC] MLPCN Grant: R03 MH092164 Assay Provider: Kyungjae Myung, NHGRI, NIH
ELG1-luc HEK293T cells will be seeded in 1536-well plates at a density of 2,000 cells/well. Approximately 5 hours after plating, compounds will be added to the plate by pin tool transfer and MMS will be added by FRD dispenser (final concentration of MMS = 10 µM). 16 hours following the addition of the compounds, cell viability will be measured using CellTiter Glo.

| Structure (SMILES) | Potency | activity change, negative = lower viability [%] |
| --- | --- | --- |
| COc1cc(Nc2nc(-c3ccncc3)nc3ccccc23)ccc1F | 23.5 µM (active) and 20.9 µM (active) | – |
| Fc1ccc(Nc2nc(-c3ccnc(N4CCCCC4)c3)nc3ccccc23)cc1F | – | 3.34 |
| COc1ccc(Nc2nc(-c3ccncc3)nc3ccccc23)cc1F | – | 6.58 |
| CCOC(=O)c1ccc2c(c1)c(C(C)=O)c(C)n2-c1ccc(OC)cc1 | – | 1.14 |
| COc1cc(-c2nc(Nc3ccc(F)c(F)c3)c3ccccc3n2)c(F)cn1 | 23.5 µM (active) | – |
| COc1cc(Nc2nc(-c3ccncc3)nc3ccccc23)ccc1N1CCN(C)CC1 | – | 4.02 |
| Fc1ccc(Nc2nc(-c3ccncc3Cl)nc3ccccc23)cc1F | – | -3.34 |
| Fc1cc(Nc2nc(-c3ccncc3)nc3ccccc23)ccc1C(F)(F)F | 7.43 µM (active) and 16.6 µM (active) | – |
| Fc1cccc(-c2ccc(Nc3nc(-c4ccncc4)nc4ccccc34)cc2F)c1 | – | -21.1 |
| Fc1ccc(-c2ccc(Nc3nc(-c4ccncc4)nc4ccccc34)cc2F)c(F)c1 | 7.43 µM (active) | – |
| Fc1ccc(Nc2cc(-c3ccccc3)nc(-c3ccncc3)n2)cc1F | – | -28.5 |
| Fc1cc(Nc2nc(-c3ccncc3)nc3ccccc23)ccc1OCC(F)(F)F | – | -9.42 |
| Fc1cc(Nc2nc(-c3ccncc3)nc3ccccc23)ccc1-c1cccc(OC(F)(F)F)c1 | 18.7 µM (active) | – |
| Fc1cc(Nc2nc(-c3ccncc3)nc3ccccc23)ccc1-c1cncnc1 | – | 13.8 |
| COc1ccc(-c2ccc(Nc3nc(-c4ccncc4)nc4ccccc34)cc2F)cc1F | – | -27.8 |
| O=[N+]([O-])c1ccc(-c2nc(Nc3ccc(F)c(F)c3)c3ccccc3n2)cc1 | – | -10.1 |
| Fc1cc(Nc2nc(-c3ccncc3)nc3ccccc23)ccc1-c1ccc2[nH]ncc2c1 | – | -12.3 |
| Fc1cc(Nc2nc(-c3ccncc3)nc3ccccc23)ccc1-c1cccc(C(F)(F)F)c1 | 20.9 µM (active) | – |
| COc1nccc(-c2nc(Nc3ccc(F)c(F)c3)c3ccccc3n2)c1Cl | – | -4.2 |
| Cc1cnccc1-c1nc(Nc2ccc(F)c(F)c2)c2ccccc2n1 | – | -5.06 |

| Structure (SMILES) | Potency | activity change, negative = lower viability [%] |
| --- | --- | --- |
| CSc1ccccc1-c1ccc(Nc2nc(-c3ccncc3)nc3ccccc23)cc1F | – | -35.6 |
| Fc1cc(Nc2nc(-c3ccncc3)nc3ccccc23)ccc1-c1cccnc1 | – | 1.55 |
| COC(=O)c1ccc(Nc2nc(-c3ccncc3)nc3ccccc23)cc1OC | – | 3.72 |
| Fc1cc(Nc2nc(-c3ccncc3)nc3ccccc23)ccc1-c1cccc(OC(F)F)c1 | – | -22.4 |
| Fc1cc(Nc2nc(-c3ccncc3)nc3ccccc23)ccc1-c1ccc(F)c(F)c1F | – | 3.54 |
| COc1cc(-c2nc(Nc3ccc(F)c(F)c3)c3ccccc3n2)cc(OC)n1 | – | -75.3 |
| Nc1cc(-c2nc(Nc3ccc(F)c(F)c3)c3ccccc3n2)ccn1 | – | 11.4 |
| Cc1nc2ccc(Nc3nc(-c4ccncc4)nc4ccccc34)cc2s1 | – | -3.61 |
| Fc1cccc(Nc2nc(-c3ccncc3)nc3ccccc23)c1 | – | -25.8 |
| Fc1ccc(-c2nc(-c3ccncc3)nc3ccccc23)cc1F | – | -13.7 |
| CN1CCN(c2ccc(Nc3nc(-c4ccncc4)nc4ccccc34)cc2F)CC1 | – | -7.11 |
| Fc1ccc(Nc2nc(-c3ccncc3)nc3ccccc23)cc1F | – | -6.97 |
| COc1cnccc1-c1nc(Nc2ccc(F)c(F)c2)c2ccccc2n1 | 16.6 µM (active) | – |
| Fc1cc(Nc2nc(-c3ccncc3)nc3ccccc23)ccc1-n1cncn1 | inactive | – |
| Fc1cc(Nc2nc(-c3ccncc3)nc3ccccc23)ccc1-c1ccnc(C(F)(F)F)c1 | – | -11.2 |
| Fc1ccc(Nc2nc(-c3ccnc(C(F)(F)F)c3)nc3ccccc23)cc1F | 20.9 µM (active) | – |
| COc1ccc(-n2c(C)c(C(C)=O)c3cc(O)ccc32)cc1 | – | 12.3 |
| Fc1cc(Nc2nc(-c3ccncc3)nc3ccccc23)ccc1-c1cn[nH]c1 | – | -4.27 |
| COc1ccc(-n2c(C)c(C(C)=O)c3ccccc32)cc1 | inactive | – |
| Oc1ccc(Nc2nc(-c3ccncc3)nc3ccccc23)cc1F | – | -27.3 |
